Laboratory results: PubChem BioAssay AID588689 (Southern Research Specialized Biocontainment Screening …, 2011)
Screen size: about 340,000 compounds; about 1,000 (0.29%) were called active. No stated cut-off is given here; in the data, inconclusive means inhibition above about 29% without an active follow-up result; inactive means below that. The list is a sample of the results. Entries with a potency or affinity are not part of this list.

Target: Genome polyprotein (Dengue virus type 2 (strain 16681-PDK53)) (UniProt P29991)
Assay: Dengue-2 NS5 methyltransferase inhibitors, primary screen, biochemical, confirmation dose response (AID 588689)
Conditions: Dengue-2 NS5 methyltransferase capping enzyme assay, at 25 µM, stronger effect = higher value
[1] = measured here: pilot screen replicate inhibition

Sequence of Genome polyprotein (Dengue virus type 2 (strain 16681-PDK53)) (P29991 whole entry, looked up): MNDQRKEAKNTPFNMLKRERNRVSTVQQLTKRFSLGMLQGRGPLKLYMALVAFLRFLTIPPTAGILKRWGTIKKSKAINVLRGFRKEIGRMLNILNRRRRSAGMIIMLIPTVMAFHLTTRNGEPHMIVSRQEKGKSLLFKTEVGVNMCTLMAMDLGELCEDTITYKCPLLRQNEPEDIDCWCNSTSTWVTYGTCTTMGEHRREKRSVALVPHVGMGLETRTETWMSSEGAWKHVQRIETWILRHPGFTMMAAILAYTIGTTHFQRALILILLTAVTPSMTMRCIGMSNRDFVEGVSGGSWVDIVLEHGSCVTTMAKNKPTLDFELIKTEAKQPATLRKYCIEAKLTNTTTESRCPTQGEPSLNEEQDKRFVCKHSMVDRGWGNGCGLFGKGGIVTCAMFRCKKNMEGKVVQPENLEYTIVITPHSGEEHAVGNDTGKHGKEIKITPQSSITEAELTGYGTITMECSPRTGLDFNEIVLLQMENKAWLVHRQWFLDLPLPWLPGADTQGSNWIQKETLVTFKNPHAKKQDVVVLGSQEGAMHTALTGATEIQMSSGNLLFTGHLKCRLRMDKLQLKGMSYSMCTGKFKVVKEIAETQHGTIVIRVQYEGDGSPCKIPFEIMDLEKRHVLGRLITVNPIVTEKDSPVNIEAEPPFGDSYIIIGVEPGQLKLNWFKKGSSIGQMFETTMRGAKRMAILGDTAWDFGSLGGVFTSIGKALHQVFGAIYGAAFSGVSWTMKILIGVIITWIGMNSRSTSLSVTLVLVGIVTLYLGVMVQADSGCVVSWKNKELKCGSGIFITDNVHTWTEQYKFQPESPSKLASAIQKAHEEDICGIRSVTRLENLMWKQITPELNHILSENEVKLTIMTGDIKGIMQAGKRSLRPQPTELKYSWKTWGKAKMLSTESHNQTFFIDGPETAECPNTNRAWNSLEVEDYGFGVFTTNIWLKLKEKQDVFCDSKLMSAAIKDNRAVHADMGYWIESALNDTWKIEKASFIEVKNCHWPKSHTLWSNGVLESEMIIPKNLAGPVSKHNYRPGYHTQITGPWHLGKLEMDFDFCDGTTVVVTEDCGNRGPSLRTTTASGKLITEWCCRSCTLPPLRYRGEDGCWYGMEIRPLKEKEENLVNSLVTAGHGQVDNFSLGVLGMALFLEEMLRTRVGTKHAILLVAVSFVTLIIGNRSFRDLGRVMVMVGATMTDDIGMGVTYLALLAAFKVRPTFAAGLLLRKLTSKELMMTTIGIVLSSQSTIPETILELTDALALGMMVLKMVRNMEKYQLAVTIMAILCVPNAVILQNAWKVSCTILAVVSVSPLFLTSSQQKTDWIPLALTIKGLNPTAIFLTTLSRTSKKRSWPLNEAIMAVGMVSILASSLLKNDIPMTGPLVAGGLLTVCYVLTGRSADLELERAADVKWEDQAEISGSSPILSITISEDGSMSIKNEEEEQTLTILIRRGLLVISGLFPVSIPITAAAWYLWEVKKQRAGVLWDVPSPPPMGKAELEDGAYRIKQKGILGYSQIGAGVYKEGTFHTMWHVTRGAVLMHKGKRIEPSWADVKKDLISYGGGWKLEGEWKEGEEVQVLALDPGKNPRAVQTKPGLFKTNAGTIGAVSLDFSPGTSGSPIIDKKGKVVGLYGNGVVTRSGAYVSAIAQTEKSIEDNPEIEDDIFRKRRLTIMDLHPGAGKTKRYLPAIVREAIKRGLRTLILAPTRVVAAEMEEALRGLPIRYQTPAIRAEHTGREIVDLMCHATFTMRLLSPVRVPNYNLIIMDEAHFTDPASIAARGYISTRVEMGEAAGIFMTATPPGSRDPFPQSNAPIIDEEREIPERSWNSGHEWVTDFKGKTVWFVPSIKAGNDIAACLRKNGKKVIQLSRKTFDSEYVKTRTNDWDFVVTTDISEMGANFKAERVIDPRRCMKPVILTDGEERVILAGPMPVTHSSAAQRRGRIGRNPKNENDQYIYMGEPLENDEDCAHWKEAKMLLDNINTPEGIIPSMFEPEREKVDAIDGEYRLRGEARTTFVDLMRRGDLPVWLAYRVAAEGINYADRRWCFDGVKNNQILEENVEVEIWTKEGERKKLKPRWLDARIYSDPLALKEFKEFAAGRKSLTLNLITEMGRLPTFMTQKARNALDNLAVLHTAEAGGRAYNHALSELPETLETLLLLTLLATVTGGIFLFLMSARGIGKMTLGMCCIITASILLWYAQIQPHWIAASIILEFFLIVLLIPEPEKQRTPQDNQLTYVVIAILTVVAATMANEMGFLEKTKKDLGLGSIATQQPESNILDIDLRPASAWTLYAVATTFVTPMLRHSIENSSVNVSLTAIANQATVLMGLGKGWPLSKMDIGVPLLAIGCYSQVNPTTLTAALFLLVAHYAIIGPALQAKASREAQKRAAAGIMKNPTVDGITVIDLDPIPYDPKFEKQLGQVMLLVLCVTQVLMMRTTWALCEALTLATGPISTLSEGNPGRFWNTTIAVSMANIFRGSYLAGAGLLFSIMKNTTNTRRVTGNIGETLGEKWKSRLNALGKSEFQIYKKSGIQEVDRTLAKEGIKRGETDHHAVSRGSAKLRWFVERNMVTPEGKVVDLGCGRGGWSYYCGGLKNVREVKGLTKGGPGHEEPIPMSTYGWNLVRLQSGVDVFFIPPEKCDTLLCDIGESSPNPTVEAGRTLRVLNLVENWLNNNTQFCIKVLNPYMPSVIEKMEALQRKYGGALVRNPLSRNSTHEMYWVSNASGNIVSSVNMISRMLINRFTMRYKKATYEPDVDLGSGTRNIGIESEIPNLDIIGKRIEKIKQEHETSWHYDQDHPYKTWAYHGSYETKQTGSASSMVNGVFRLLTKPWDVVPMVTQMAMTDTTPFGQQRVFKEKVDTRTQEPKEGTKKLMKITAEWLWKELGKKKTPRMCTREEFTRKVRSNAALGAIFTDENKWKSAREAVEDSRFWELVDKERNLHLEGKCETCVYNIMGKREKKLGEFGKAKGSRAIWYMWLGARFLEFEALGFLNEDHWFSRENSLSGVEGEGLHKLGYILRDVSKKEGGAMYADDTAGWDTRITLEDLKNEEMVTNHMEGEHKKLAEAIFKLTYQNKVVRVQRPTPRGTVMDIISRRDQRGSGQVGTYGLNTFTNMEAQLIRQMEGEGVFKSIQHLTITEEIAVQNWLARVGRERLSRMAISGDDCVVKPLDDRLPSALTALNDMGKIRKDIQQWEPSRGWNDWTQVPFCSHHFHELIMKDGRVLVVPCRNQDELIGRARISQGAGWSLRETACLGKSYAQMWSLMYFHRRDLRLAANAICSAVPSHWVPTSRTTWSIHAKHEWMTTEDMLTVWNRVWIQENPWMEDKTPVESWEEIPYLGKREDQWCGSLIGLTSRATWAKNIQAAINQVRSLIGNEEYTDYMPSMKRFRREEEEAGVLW

| Structure (SMILES) | inhibition | inhibition [1] [%] |
| --- | --- | --- |
| COc1ccc(C(CNC(=O)c2ccc(-c3ccccc3Cl)o2)N2CCCC2)cc1 (centres undefined) | 1.14% (inactive) | – |
| NS(=O)(=O)c1ccc(CCNC(=O)Nc2ccc(Cl)c(Cl)c2)cc1 | -1.37% (inactive) | – |
| CCc1c(C(=O)N2CCOCC2)csc1C | -2.41% (inactive) | – |
| O=C(c1ccccc1)c1cn[nH]c1-c1ccccc1O | -2.78% (inactive) | – |
| Cc1nc(COC(=O)c2ccc(CO)cc2)cs1 | -2.35% (inactive) | – |
| COc1ccc(C(=O)OCc2csc(C)n2)c(O)c1 | -2.19% (inactive) | – |
| COc1ccc(OC)c(C(=O)CCCC(=O)c2cc(OC)ccc2OC)c1 | 5.23% (inactive) | – |
| CCCCc1c(C(=O)O)cc(OC)cc1C(=O)O | 5.73% (inactive) | – |
| CCCCCc1cc(OC)cc2c1C(=O)OC(C)(C)O2 | 1.32% (inactive) | -1.23 |
| COc1ccc(OC)c(C(=O)CCCCC(=O)c2cc(OC)ccc2OC)c1 | 2.88% (inactive) | – |
| Cc1nc2c([nH]1)C1(CCN(Cc3ccccc3)CC1)C(C#N)=C(N)O2 | 12.1% (inactive) | – |
| O=C(c1ccncc1)N(Cc1cc2ccccc2[nH]c1=O)C1CCCCC1 | -1.6% (inactive) | – |
| Cc1ccc(NS(=O)(=O)c2ccccc2)c(NS(=O)(=O)c2ccccc2)c1 | 13.2% (inactive) | – |
| COc1ccc(S(=O)(=O)NC2CC3CCC2C3)cc1 (centres undefined) | -4.66% (inactive) | – |
| Cc1c(CC(=O)O)c(=O)oc2c(C)c(OCc3ccc(F)cc3Cl)ccc12 | 1.96% (inactive) | – |
| Cc1c(CCC(=O)O)c(=O)oc2cc3occ(-c4ccc(Br)cc4)c3cc12 | 17.7% (inactive) | – |
| COc1ccccc1COc1ccc2c(C)c(CCC(=O)O)c(=O)oc2c1C | 7.18% (inactive) | – |
| COc1cccc(-c2coc3cc4oc(=O)c(CCC(=O)O)c(C)c4cc23)c1 | 9.7% (inactive) | – |
| Cc1c(CC(=O)O)c(=O)oc2c(C)c3occ(-c4ccc(Br)cc4)c3cc12 | 26.1% (inactive) | – |

| Structure (SMILES) | inhibition | inhibition [1] [%] |
| --- | --- | --- |
| COc1cccc(-c2coc3c(C)c4oc(=O)c(CC(=O)O)c(C)c4cc23)c1 | 1.96% (inactive) | – |
| COc1ccc(-c2coc3c(C)c4oc(=O)c(CCC(=O)O)c(C)c4cc23)cc1 | 11.8% (inactive) | – |
| Cc1c(CCC(=O)O)c(=O)oc2cc3occ(-c4ccc(Cl)cc4)c3cc12 | 18.3% (inactive) | – |
| CCC[C@@H](CN1CCC[C@H]1CN1C(N)=NC[C@@H]1Cc1ccccc1)N1C[C@@H]([C@H](C)CC)N(CCc2ccc(Cl)c(Cl)c2)C1=N | -10.2% (inactive) | – |
| COc1ccc(-n2c(=O)cc(N3CC(C)OC(C)C3)[nH]c2=O)cc1 (centres undefined) | -3.21% (inactive) | – |
| N#Cc1ccc(OCc2nnc3n2CCCCC3)cc1 | -1.53% (inactive) | – |
| CCOCCn1c(CN2CCN(C(c3ccccc3)c3ccccc3)CC2)nc2c1c(=O)n(C)c(=O)n2C | -5.88% (inactive) | – |
| COc1ccc(NC(=O)Nc2ccc3c(c2)CCC3)cc1 | 1.61% (inactive) | – |
| Cc1ccc(Sc2cc(NCCCO)c([N+](=O)[O-])c3nonc23)cc1 | 16.2% (inactive) | – |
| Cc1nnc(Sc2cc(NCCCO)c([N+](=O)[O-])c3nonc23)s1 | 18.5% (inactive) | – |
| CCC(=O)OCCNc1cc(Sc2nc3ccccc3[nH]2)c2nonc2c1[N+](=O)[O-] | 29.8% (inactive) | – |
| CCCC(=O)OCCNc1cc(Sc2nc3ccccc3[nH]2)c2nonc2c1[N+](=O)[O-] | 20.4% (inactive) | – |
| Cc1nnc(Sc2cc(NCCO)c([N+](=O)[O-])c3nonc23)s1 | 1.46% (inactive) | – |
| CN(CCO)c1cc(Sc2nc3ccccc3s2)c2nonc2c1[N+](=O)[O-] | 48.2% (inactive) | – |
| C[C@@H]1CC=C[C@@H]2[C@H]1C(=O)N(Cc1ccccc1)[C@H]2c1cccc(C#Cc2ccccc2)c1 | -4.3% (inactive) | -5.45 |
| CC(C)=CCC(C)(C)C1OCCN1C(=O)c1ccccc1 (centres undefined) | -7.18% (inactive) | – |
| Cc1cc(Br)ccc1NC(=O)CN(C)C(=O)C1CCN(C(=O)c2ccc(Cl)cc2)CC1 | -3.75% (inactive) | – |
| O=C1OC(c2ccccc2)c2ccc3ccccc3c21 (centres undefined) | -10.9% (inactive) | – |
| CCOc1ccc2c(C)c(Cl)c(=O)oc2c1 | -0.69% (inactive) | – |

| Structure (SMILES) | inhibition | inhibition [1] [%] |
| --- | --- | --- |
| OCCN1CCN(c2cc(-c3ccccc3)c3ccccc3n2)CC1 | -4.36% (inactive) | – |
| Cc1ccc(NC(=O)COC(=O)c2c(C)nn(-c3ccccc3)c2C)cc1 | 7.29% (inactive) | – |
| CC(=O)NN1C(=O)/C(=C\c2ccccc2)SC1=S | -3.17% (inactive) | – |
| Cc1ccc(/C=C2\SC(=S)N(CCC(=O)NNS(=O)(=O)c3ccc(C)cc3)C2=O)cc1 | -5.09% (inactive) | – |
| C=CCOc1ccc(/C=C2\SC(=S)N(N3CCOCC3)C2=O)cc1 | -7.66% (inactive) | – |
| COc1cccc(-n2nnnc2SCC(=O)NCc2ccco2)c1 | -6.77% (inactive) | – |
| O=C(NCCc1c[nH]c2ccccc12)c1ccco1 | -0.82% (inactive) | – |
| O=C(CNC(=O)C(c1ccccc1)c1ccccc1)N/N=C\c1ccc(C(=O)O)cc1 | 0% (inactive) | – |
| Cc1ccc(S(=O)(=O)N2CCN(S(=O)(=O)N3CCOCC3)CC2)cc1C | 2.05% (inactive) | – |
| O=C(CCc1ccc(S(=O)(=O)N2CCOCC2)cc1)N/N=C/c1ccc(F)cc1F | -6.07% (inactive) | – |
| O=C(CCc1ccc(S(=O)(=O)N2CCOCC2)cc1)N/N=C/c1cccc(O)c1 | -1.28% (inactive) | – |
| Cc1cc(/C=N/NC(=O)c2ccccc2F)c(C)n1-c1ccccc1 | -8.18% (inactive) | – |
| COc1ccc(/C=N/NC(=O)CCN2CCN(c3ccccc3)CC2)c(OC)c1OC | -0.66% (inactive) | – |
| COc1ccc(/C=N/NC(=O)c2cc(C)n(-c3ccccc3)c2C)cc1OC | -10.9% (inactive) | – |
| CCn1c(C)nc2cc(C(=O)N/N=C/c3cccc(OC)c3O)ccc21 | -3.68% (inactive) | – |
| O=C(CCN1CCN(c2ccccc2)CC1)N/N=C/c1ccccc1O | -10.4% (inactive) | – |
| CCn1c(C)nc2cc(C(=O)N/N=C/c3cccc(O)c3O)ccc21 | -0.82% (inactive) | – |
| CCOC(=O)CN1C(=O)N[C@@H](c2cccs2)C(C(=O)OC)=C1C | -0.8% (inactive) | – |
| Cn1ccnc1C(=O)c1cc(SCC(=O)NC2CC2)nc2ccccc12 | 0.73% (inactive) | – |
